Assay [1] can be described thus: binders of probe aFSTL3 on microarray, primary screen, stem cell growth factor project, biochemical, small-molecule microarray, fluorescence 635/667 (AID 1064).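 Further: measures binding of the biotinylated anti-FSTL3 antibody to printed compounds.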 The note with it: higher = more signal.
A short description of assay [2]: binders from COS7 lysate, DM2A8 probe, primary screen, torsin A project, cell lysate, small-molecule microarray, fluorescence 635/667 (AID 1065). To be noted: higher = more signal, COS7 lysate expressing mutant human TOR1A.
Assay [3] can be described thus: binders of probe aFGF2 on microarray, primary screen, stem cell growth factor project, biochemical, small-molecule microarray, fluorescence 635/667 (AID 1067).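 Further: measures binding of biotinylated aFGF2 protein to printed compounds on slides; z-score merges feature fluorescence and signal-to-noise across triplicate slides.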 The note with it: higher = more signal.
Assay [4] is described as follows: binders of probe aFGF10 on microarray, primary screen, stem cell growth factor project, biochemical, small-molecule microarray, fluorescence 635/667 (AID 1071).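 Further: score merges 667 nm spot intensity and signal to noise from triplicate slides.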 To be noted: higher = more signal.
Assay [5] deals with Neurogenic locus notch homolog protein 2 (Homo sapiens) (UniProt Q04721). In words: Notch2 binders on small-molecule microarrays, primary screen, biochemical, small-molecule microarray, 635 nm fluorescence, stem cell growth factors (AID 1073). The note with it: Notch2 binding, higher = more signal.
The target in assay [6] is Pro-neuregulin-1, membrane-bound isoform (Homo sapiens) (UniProt Q02297). In words: NRG1 binders on small-molecule microarrays, primary screen, psychiatric disease protein project, biochemical, small-molecule microarray, fluorescence 635/667 (AID 1075).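 Further: score combines 667 nm spot fluorescence with signal to noise.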 To be noted: NRG1 binding, 635 nm fluorescence, higher = more signal.
Assay [7] has as its system Neuregulin-1 EGF-like domain. In words: binders of neuregulin-1 EGF-like domain, primary screen, biochemical, small-molecule microarray, 635 nm fluorescence (AID 1081).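 Further: binding of the protein to compounds printed on small-molecule microarray slides.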 To be noted: small-molecule microarray binding, higher = more signal.
Assay [8] in a line: FRG1 promoter luciferase signal modulators, primary screen, FRG1 inhibition for FSHD, cell-based, C2C12 myotubes, firefly/Renilla luciferase, luminescence (AID 1084). The note with it: higher = more signal, called active from +8 up or from −8 down.
Assay [9] can be described thus: binders of probe aFST on microarray, primary screen, stem cell growth factor project, biochemical, small-molecule microarray, fluorescence 635/667 (AID 1086).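 Further: score merges 667 nm fluorescence with signal-to-noise of each printed compound spot.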 To be noted: higher = more signal.
Assay [10] in a line: binders of probe aHhip on microarray, primary screen, stem cell growth factor project, biochemical, small-molecule microarray, fluorescence 635/667 (AID 1087).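 Further: score merges spot fluorescence at 667nm with spot signal to noise ratio.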 The note with it: higher = more signal.
Assay [11] has as its system PRMT1 (protein arginine N-methyltransferase 1). Nature of the assay: PRMT1 binders on small-molecule microarrays, primary screen, biochemical, small-molecule microarray, 635 nm fluorescence (AID 1088).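 Further: binding of Prmt1 protein to compounds spotted on small-molecule microarray slides.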 The note with it: small-molecule microarray binding, higher = more signal.
Assay [12] is described as follows: yeast growth modulation, basal conditions, primary screen, YJM789 clinical isolate, OD600, 24 h (AID 1089).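 Further: growth of clinical yeast isolate S. cerevisiae YJM 789 seeded 1000 cells per well; test concentration not given here.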 To be noted: S. cerevisiae YJM789 growth, higher = more signal, called active from +8 up or from −8 down.
Assay [13] can be described thus: fission yeast growth modulation, primary screen, strain 972, OD600, 24 h, no modulator (AID 1090).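 Further: basal condition with compound alone and no growth modifier present; test concentration not given here.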 The note with it: S. pombe 972 growth, higher = more signal, called active from +8 up or from −8 down.
Assay [14] can be described thus: S. cerevisiae growth modulation with rapamycin, primary screen, strain BY4716, OD600, 96 h (AID 1091). Further: test concentration not given here. To be noted: higher = more signal, called active from +8 up or from −8 down.
Assay [15] concerns the target Torsin-1A-interacting protein 2 (Homo sapiens) (UniProt Q8NFQ8). In words: LULL1 binders on small-molecule microarray, primary screen, cell lysate, human LULL1 lysate, 635/667 nm fluorescence (AID 1092).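 Further: probe is lysate of COS7 cells overexpressing human LULL1; score merges per-feature 667 nm fluorescence with signal-to-noise.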 The note with it: hLULL1 lysate binding, 635 nm fluorescence, higher = more signal.
Assay [16] can be described thus: E. coli growth modulation, two-sided OD650, primary screen, E. coli filamentation project, strain DRC41, 24 h (AID 1093).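 Further: MC1000 strain lacking acrAB efflux and sulA so SOS filamentation is blocked; test concentration not given here.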 The note with it: OD650, 24 h, higher = more signal, called active from +8 up or from −8 down.
The nature of assay [17]: small-molecule microarray binders of probe aLefty2, primary screen, biochemical, biotinylated probe, 635/667 nm fluorescence (AID 1094).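 Further: score merges spot fluorescence near 667 nm with spot signal-to-noise ratio.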 The note with it: higher = more signal.
Assay [18] concerns Noggin (protein binding on small-molecule microarray). In words: Noggin binders on small-molecule microarray, primary screen, biochemical, 635/667 nm fluorescence (AID 1095).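 Further: score merges 667 nm feature fluorescence with signal to noise over triplicate slides.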 To be noted: 635 nm fluorescence, higher = more signal.
Assay [19] concerns the target Neurogenic locus notch homolog protein 3 (Homo sapiens) (UniProt Q9UM47). In words: NOTCH3 binders on small-molecule microarray, primary screen, biochemical, 635/667 nm fluorescence (AID 1096). The note with it: NOTCH3 binding, 635 nm fluorescence, higher = more signal.
Assay [20] is described as follows: small-molecule microarray binders of probe aEGFR, primary screen, biochemical, biotinylated probe, 635/667 nm fluorescence (AID 1097).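 Further: probe is a biotinylated anti-EGFR antibody binding compounds printed on slides; score combines fluorescence near 667 nm and signal to noise of each spot.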 The note with it: higher = more signal.

Active and inactive are the calls of the source.

The text below walks through data of PubChem BioAssay.

Pro-neuregulin-1, membrane-bound isoform (Homo sapiens), sequence (Q02297 whole entry, looked up, the tested form may be a part, canonical isoform): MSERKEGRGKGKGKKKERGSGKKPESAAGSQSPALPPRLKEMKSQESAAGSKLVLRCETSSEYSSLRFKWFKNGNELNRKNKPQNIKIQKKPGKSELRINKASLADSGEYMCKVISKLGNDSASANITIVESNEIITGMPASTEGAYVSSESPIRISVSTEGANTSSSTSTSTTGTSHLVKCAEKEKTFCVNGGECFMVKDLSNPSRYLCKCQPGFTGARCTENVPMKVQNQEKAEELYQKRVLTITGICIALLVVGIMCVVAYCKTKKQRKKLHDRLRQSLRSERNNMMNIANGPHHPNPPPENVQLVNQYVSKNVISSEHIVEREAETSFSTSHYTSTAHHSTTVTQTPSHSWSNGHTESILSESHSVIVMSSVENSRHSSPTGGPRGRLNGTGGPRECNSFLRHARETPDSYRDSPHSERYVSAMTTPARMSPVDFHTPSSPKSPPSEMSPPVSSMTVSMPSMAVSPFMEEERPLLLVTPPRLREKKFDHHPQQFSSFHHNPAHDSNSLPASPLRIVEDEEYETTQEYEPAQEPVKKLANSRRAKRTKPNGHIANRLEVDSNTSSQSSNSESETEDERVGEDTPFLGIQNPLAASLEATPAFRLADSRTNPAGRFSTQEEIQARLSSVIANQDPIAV
Torsin-1A-interacting protein 2 (Homo sapiens), sequence (Q8NFQ8 whole entry, looked up): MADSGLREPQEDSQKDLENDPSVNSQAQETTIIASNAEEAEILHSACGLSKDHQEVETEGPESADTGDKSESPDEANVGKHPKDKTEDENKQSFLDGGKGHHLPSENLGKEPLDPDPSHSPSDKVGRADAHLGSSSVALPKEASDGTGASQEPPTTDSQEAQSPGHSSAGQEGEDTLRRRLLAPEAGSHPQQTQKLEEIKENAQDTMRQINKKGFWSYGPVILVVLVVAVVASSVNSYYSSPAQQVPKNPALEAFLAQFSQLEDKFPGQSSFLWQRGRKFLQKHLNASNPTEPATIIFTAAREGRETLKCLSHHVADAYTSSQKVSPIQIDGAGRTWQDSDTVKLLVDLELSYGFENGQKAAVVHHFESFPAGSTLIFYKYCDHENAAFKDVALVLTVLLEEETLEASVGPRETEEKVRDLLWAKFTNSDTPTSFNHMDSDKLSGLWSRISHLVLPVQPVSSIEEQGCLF
Neurogenic locus notch homolog protein 3 (Homo sapiens), sequence (Q9UM47 whole entry, looked up): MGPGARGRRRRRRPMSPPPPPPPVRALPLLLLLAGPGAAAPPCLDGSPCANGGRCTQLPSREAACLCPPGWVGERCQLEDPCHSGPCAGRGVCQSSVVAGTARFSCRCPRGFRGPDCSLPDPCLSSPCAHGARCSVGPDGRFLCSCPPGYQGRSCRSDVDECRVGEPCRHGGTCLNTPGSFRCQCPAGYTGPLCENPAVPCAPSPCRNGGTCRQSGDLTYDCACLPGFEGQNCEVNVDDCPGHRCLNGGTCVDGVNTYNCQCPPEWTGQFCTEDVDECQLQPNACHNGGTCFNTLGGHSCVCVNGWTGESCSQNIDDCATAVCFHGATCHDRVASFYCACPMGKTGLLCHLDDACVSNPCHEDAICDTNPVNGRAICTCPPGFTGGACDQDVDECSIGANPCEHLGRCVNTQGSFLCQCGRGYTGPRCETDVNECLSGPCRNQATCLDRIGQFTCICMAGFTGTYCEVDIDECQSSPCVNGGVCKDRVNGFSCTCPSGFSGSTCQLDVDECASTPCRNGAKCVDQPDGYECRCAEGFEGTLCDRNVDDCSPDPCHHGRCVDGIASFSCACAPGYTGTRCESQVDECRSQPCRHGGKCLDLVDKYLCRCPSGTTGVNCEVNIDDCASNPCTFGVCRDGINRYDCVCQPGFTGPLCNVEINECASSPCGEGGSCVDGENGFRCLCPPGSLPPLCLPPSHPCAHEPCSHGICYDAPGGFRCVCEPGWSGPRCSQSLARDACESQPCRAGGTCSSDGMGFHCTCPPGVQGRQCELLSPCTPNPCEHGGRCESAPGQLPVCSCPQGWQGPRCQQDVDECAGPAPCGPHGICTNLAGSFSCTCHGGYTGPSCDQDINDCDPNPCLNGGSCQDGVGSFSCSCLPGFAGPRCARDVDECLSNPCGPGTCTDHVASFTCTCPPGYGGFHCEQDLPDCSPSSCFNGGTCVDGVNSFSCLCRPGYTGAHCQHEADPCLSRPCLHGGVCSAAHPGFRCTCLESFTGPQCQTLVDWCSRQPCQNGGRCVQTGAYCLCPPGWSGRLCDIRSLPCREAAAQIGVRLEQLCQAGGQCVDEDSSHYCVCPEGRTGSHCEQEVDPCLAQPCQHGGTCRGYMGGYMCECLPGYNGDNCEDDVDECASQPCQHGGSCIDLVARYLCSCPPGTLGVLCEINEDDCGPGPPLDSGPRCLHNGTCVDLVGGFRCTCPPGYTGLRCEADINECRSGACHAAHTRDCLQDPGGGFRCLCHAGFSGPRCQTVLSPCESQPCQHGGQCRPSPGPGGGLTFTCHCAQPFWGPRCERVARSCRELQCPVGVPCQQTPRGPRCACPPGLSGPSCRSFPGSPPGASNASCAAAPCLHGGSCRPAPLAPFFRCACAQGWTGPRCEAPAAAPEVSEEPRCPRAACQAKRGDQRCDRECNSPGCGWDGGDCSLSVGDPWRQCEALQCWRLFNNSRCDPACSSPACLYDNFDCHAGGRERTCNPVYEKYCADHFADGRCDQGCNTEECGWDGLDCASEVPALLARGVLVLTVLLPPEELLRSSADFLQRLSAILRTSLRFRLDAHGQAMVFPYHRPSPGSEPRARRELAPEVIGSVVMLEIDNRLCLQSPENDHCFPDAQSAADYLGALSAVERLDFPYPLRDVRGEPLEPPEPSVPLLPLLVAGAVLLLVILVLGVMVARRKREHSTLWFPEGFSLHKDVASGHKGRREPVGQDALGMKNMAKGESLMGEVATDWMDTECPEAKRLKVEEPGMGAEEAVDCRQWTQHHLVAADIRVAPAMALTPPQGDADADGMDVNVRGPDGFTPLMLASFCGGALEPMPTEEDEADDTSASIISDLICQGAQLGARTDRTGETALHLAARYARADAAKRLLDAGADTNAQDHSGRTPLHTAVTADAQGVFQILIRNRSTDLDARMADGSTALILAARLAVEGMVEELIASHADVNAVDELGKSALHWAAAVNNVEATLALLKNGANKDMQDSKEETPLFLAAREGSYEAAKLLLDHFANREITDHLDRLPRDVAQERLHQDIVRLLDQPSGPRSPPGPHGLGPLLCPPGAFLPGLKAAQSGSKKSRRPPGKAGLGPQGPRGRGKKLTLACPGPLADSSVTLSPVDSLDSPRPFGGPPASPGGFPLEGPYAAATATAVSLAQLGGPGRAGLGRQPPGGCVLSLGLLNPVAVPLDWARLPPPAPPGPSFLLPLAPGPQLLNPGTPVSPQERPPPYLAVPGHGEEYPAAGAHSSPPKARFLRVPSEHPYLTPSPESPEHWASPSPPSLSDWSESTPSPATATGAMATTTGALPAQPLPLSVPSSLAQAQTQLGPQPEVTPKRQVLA

As for `COCCOC(=O)N1C(=O)[C@@]2(c3ccccc31)[C@H](c1ccc(OCCO)cc1)N1[C@H](c3ccccc3)[C@H](c3ccccc3)OC(=O)[C@H]1[C@@H]2C(=O)NC[C@H](O)c1ccccc1`, the composite z-score was -0.115 in assay [1]; 0.537 in assay [2]; 0.0276 in assay [3]; 0.228 in assay [4]; 0.614 in [5]; 1.52 in [6]. Also, the composite z-score in assay [7] was 1.35; in assay [9], 0.576; in [10] it was -0.0753; in assay [11], 1.53; in assay [15], 3.09; in assay [17], 0.187. Also, the composite z-score is 1.19 in [18], 1.04 in assay [19] and -0.0759 in assay [20]. Further, the z-score is -1.51 (inactive) in assay [8]; 2.2 (inactive) in [12]; 0.892 (inactive) in [13]; 6.77 (inactive) in assay [14]; -0.0625 (inactive) in [16].

Regarding `COCCOC(=O)N1C(=O)[C@@]2(c3cc(C#Cc4ccc(OC)cc4)ccc31)[C@H](C(=O)N1CCc3cc(OC)c(OC)cc3C1)[C@H]1C(=O)O[C@H](c3ccccc3)[C@H](c3ccccc3)N1[C@@H]2c1ccc(O)cc1`, the composite z-score is -0.285 in assay [1]; 0.613 in [2]; -0.129 in [3]; 0.64 in assay [4]; 1.47 in [5]; 1.17 in assay [6]. The composite z-score was 1.19 in assay [7]; -0.0689 in assay [9]; -0.297 in assay [10]; 1.55 in assay [11]; 2 in [15]; -0.23 in [17]. Besides, the composite z-score in assay [18] is 0.614; in [19], 1.14; in assay [20] it was -0.0197. Further, the z-score in assay [8] was 0.707 (inactive); in assay [12], 1.99 (inactive); in [13] it was 1.71 (inactive); in assay [14], 2.29 (inactive); in assay [16], 1.12 (inactive).

For the compound `COCCCNC(=O)[C@@]1(Cc2ccccc2I)c2ccccc2C(=O)N(Cc2ccccc2Cl)[C@H]1c1ccc(CO)cc1`, the composite z-score in [1] is -0.196; in assay [2], 0.229; in [3], -0.0686; in assay [4] it was 0.293; in assay [5], 0.153; in assay [6] it was 1.3. In addition, the composite z-score was 1.13 in [7]; -0.211 in assay [9]; -0.156 in assay [10]; 0.34 in assay [11]; 2.37 in assay [15]; 0.0842 in assay [17]. For the same compound, the composite z-score in assay [18] was 0.323; in assay [19], 0.344; in [20], -0.0429. The z-score was -1.21 (inactive) in [8]; -2.1 (inactive) in assay [12]; -0.477 (inactive) in assay [13]; -0.905 (inactive) in assay [14]; -0.162 (inactive) in [16].

As for `COC(=O)[C@]1(Cc2ccccc2N=[N+]=[N-])N=C(c2ccc(OCCCO)cc2)O[C@@H]1c1ccccc1`, the composite z-score in assay [1] was 1.3; in [2], 0.517; in [3], 0.0132; in [4], -0.152; in assay [5] it was -0.0515; in assay [6], 0.358. Moreover, the composite z-score was found to be 0.929 in assay [7]; 0.182 in assay [9]; 0.0291 in assay [10]; 0.867 in assay [11]; 2.21 in assay [15]; 0.23 in assay [17]. Moreover, the composite z-score in assay [18] was -0.4; in assay [19], -0.361; in assay [20] it was -0.136. For the same compound, the z-score in [8] was -0.237 (inactive); in [12], 0.537 (inactive); in [13], -1.28 (inactive); in [14], 21.8 (active); in assay [16] it was 1.06 (inactive).

Take `O=C(NCc1ccccc1)[C@]1(Cc2ccccc2)N=C(c2ccc(OCCCO)cc2)O[C@@H]1c1ccccc1`: the composite z-score in [1] was 0.78; in assay [2], -0.136; in [3] it was -0.0499; in assay [4], 0.885; in assay [5], 1.46; in [6] it was 1.31. Moreover, the composite z-score stood at 0.93 in [7]; 0.662 in [9]; 0.0024 in [10]; 0.882 in assay [11]; 2.68 in assay [15]; 0.0609 in assay [17]. In addition, the composite z-score in [18] is -0.102; in [19], 0.256; in assay [20] it was 0.676. Further, the z-score in assay [8] is -2.57 (inactive); in assay [12] it was 1.83 (inactive); in [13], 1.26 (inactive); in assay [14] it was 18.9 (active); in [16], -1.26 (inactive).
